Experimental data: PubChem BioAssay (NCATS)
Results filed as inconclusive are left out. Entries that show only a call come without a potency. Calls of active or inactive are those of the source. Calls come from the whole dose curve; as a rule, active = well fitted curve in the direction sought with a large enough effect; inconclusive = small, poorly fitted or top-dose-only effect, or another doubt; inactive = no such curve, though single readings can be large; an effect the other way counts as inactive or inconclusive.

Legend:
[1] = molecular target: Aldehyde dehydrogenase, mitochondrial (Homo sapiens) (UniProt P05091); assay: qHTS for Inhibitors of the Aldehyde Dehydrogenase Family (ALDH2) Primary screen (AID 2061308); note: nearly all actives have a fitted effect of over 55% in size
[2] = molecular target: Retinaldehyde dehydrogenase 3 (Homo sapiens) (UniProt P47895); assay: qHTS for Inhibitors of the Aldehyde Dehydrogenase Family (ALDH1A3) Primary screen (AID 2061315)

| Structure (SMILES) | Potency [1] | Potency [2] |
| --- | --- | --- |
| O=C(c1ccccc1O)N(Cc1ccccc1)Cc1ccccc1 | inactive | inactive |
| O=[S+]([O-])(Nc1nccs1)c1ccc(NCc2cc(Cl)cc(Br)c2O)cc1 | inactive | inactive |
| Cc1nc(NC2CCCCC2)c2nc(-c3ccccc3)n(CCCN(C)C)c2n1 | inactive | inactive |
| O=C1c2ccccc2C(=O)N1c1noc2ccccc12 | inactive | inactive |
| Cc1cc2c(s1)c1cnn(Cc3ccc(C(F)(F)F)cc3)c(=O)c1n2C | inactive | inactive |
| CCCc1ccc(-c2csc(NC(=O)c3ccncc3NS(=O)(=O)c3ccc(C)cc3)n2)cc1 | inactive | inactive |
| Cc1cc(NS(=O)(=O)c2ccc(NC(=O)Cc3ccccc3)cc2)no1 | inactive | inactive |
| COC(=O)c1c(NC(=O)COC(=O)c2ccc(Cl)cc2[N+](=O)[O-])sc2c1CCCCC2 | inactive | inactive |
| O=C(O)c1ccc(O)c2ncc(N3CCCN(CCCc4ccncc4)CC3)cc12 | inactive | inactive |
| O=C(c1ccc2c(c1)ncn2-c1cccc(Cl)c1)N1CCCCC1 | inactive | inactive |
| Cc1ccc(S(=O)(=O)Nc2cc(Cl)cc(C(=O)Nc3nc(-c4ccccc4)cs3)c2)cc1 | inactive | inactive |
| Cc1nnc(-c2cnn(C)c2)n1CCCn1ccnc1 | inactive | inactive |
| CC(C)(C)n1cnc2cc(C(=O)N3CCCCC3)ccc21 | inactive | inactive |
| CC(C)c1ccccc1-c1nc(NCc2ccc(-c3cccnc3)cc2)c2occc2n1 | inactive | inactive |
| COc1cccc(-c2ccc3ncnc(NCc4cccnc4)c3c2)c1 | inactive | inactive |
| C=C1C(=O)OC2CC(C)C(CCC(C)O)=CCC12 (configuration not stated) | inactive | inactive |
| COc1cc(-c2nc(Nc3ccc(F)c(F)c3)c3ccccc3n2)cc(OC)n1 | inactive | inactive |
| c1nc(N2CCOCC2)c2cc(-c3ccc4c(c3)OCO4)ccc2n1 | inactive | inactive |
| COc1ccc(C2=Nn3c(nnc3-c3ccccc3Cl)SC2)cc1OC | inactive | inactive |
| Cn1cc(C[C@H](C(=O)O)N2C(=O)c3ccc(C(=O)O)cc3C2=O)c2ccccc21 | inactive | inactive |
| Cc1cc2c(s1)c1cnn(Cc3cccc(C)c3F)c(=O)c1n2C | inactive | inactive |

| Structure (SMILES) | Potency [1] | Potency [2] |
| --- | --- | --- |
| c1nc(NCC2CCCC2)c2cc(-c3ccc4c(c3)OCO4)ccc2n1 | inactive | inactive |
| O=C(Nc1ccccc1F)c1ccc(O)c2ncccc12 | inactive | inactive |
| Cc1cc(NC(=O)Nc2nnc(-c3cccnc3)s2)ccc1F | inactive | inactive |
| O=S(=O)(NCc1cccc2ccccc12)c1cc(Cl)c(Oc2cccc(N3CCNCC3)c2)s1 | inactive | inactive |
| CC[C@]1(O)C[C@H]2CN(CCC3C(=Nc4ccccc43)[C@@](C(=O)OC)(c3cc4c(cc3OC)N(C)[C@H]3[C@@](O)(C(N)=O)[C@H](O)[C@]5(CC)C=CCN6CC[C@]43[C@@H]65)C2)C1 (some centres not stated) | inactive | inactive |
| c1coc(-c2ccc3ncnc(NCc4cccs4)c3c2)c1 | inactive | inactive |
| Cc1ccc(NS(=O)(=O)c2ccc(C(=O)Nc3nc(-c4ccccc4)cs3)cc2)cc1 | inactive | inactive |
| Cc1ccc(-c2ccc(=O)n(CC(=O)N(C3CCCCC3)C3CC3)n2)cc1 | inactive | inactive |
| C=CCNc1oc(C2CCCC2)nc1C#N | inactive | inactive |
| CCOc1ccccc1-c1nnc2n1N=C(c1cc(OC)cc(OC)c1)CS2 | inactive | inactive |
| O=S(=O)(c1ccc2c(c1)OCCO2)N1CCN(S(=O)(=O)c2ccccc2OC(F)(F)F)CC1 | inactive | inactive |
| C/C=C(\C)C(=O)OC1C[C@@]2(COC(C)=O)O[C@H]2/C=C\[C@@]2(C)O[C@@H]2[C@H]2OC(=O)C(COC(C)=O)=C12 (some centres not stated) | inactive | inactive |
| CNc1oc(-c2ccc3cnccc3c2)nc1C#N | inactive | inactive |
| CCOC(=O)c1ccc(O)c2ncc(NCC3CCCN(CCc4ccccc4)C3)cc12 (configuration not stated) | inactive | inactive |
| CC(=O)N1CCN(S(=O)(=O)c2ccc3c(c2)CC(=O)N3)CC1 | inactive | inactive |
| COc1ccc(-c2ccc(Nc3nc(-c4ccncc4)nc4ccccc34)cc2F)cc1F | inactive | inactive |
| COc1cccc(C2c3c(ncn(-c4ccncc4)c3=N)Oc3ccc4ccccc4c32)c1 (configuration not stated) | inactive | inactive |
| CC(C)c1ccc(=O)n(CC(=O)NCCc2ccccc2)n1 | inactive | inactive |
| Cc1ccnc(NC(=S)Nc2cccc([S+](=O)([O-])Nc3ccccc3F)c2)c1 | inactive | inactive |
| O=C(Nc1ccc(Cl)c(C(F)(F)F)c1)Nc1cccc(-c2ccncc2)n1 | inactive | inactive |
| Cc1ccc(N(C)S(=O)(=O)c2ccc3c(c2)CCC(=O)N3)cc1C | inactive | inactive |

| Structure (SMILES) | Potency [1] | Potency [2] |
| --- | --- | --- |
| O=C(Nc1nnc(-c2ccco2)o1)c1ccc(Br)cc1 | inactive | inactive |
| CS(=O)(=O)Nc1ccc(-c2nc(NCc3ccc(-c4ccnc(C(F)(F)F)c4)cc3)c3ccccc3n2)cc1 | inactive | inactive |
| CCC1CCC(C(=O)Nc2ccc(S(=O)(=O)Nc3nccs3)cc2)CC1 (configuration not stated) | inactive | inactive |
| Cc1cc(S(=O)(=O)Nc2cnccc2C(=O)Nc2nc(-c3ccccc3)cs2)c(C)o1 | inactive | inactive |
| COc1cc(F)c(S(=O)(=O)N2CCN(S(=O)(=O)c3ccc(N)cc3)CC2)c(F)c1 | inactive | inactive |
| CC(C)(C)CNc1ncnc2ccc(-c3ccc(C(=O)O)o3)cc12 | inactive | inactive |
| Cc1cc(C)nc(NC(=S)N2CCN(c3ccc(Cl)c(Cl)c3Cl)CC2)c1 | inactive | inactive |
| COc1ccccc1OC1=NS(=O)(=O)c2ccccc21 | inactive | inactive |
| O=C(OCC#CCSc1nnc(-c2cccs2)o1)c1ccc(F)cc1 | inactive | inactive |
| COc1ccc(CCC(=O)c2c(O)cc(O)cc2O[C@@H]2O[C@H](CO)[C@@H](O)[C@H](O)[C@H]2O)cc1 | inactive | inactive |
| CC(C)c1ccccc1-c1nc(NCc2ccc(-c3cccnc3)cc2)c2ccsc2n1 | inactive | inactive |
| Nc1cc(NC(=O)Nc2nnc(-c3ccncc3)s2)ccc1Cl | inactive | inactive |
| CC(=O)Nc1sc2c(c1C#N)CCN(C(C)C)C2 | inactive | inactive |
| NC(N)=NCCC[C@H](NC(=O)CNC(=O)c1ccccc1)C(=O)Nc1cc(C(F)(F)F)ccc1Cl | inactive | inactive |
| CN(C)c1ccc(-c2ccc(=O)n(CC(=O)NCCc3ccccc3)n2)cc1 | inactive | inactive |
| Cc1noc(C)c1C(=O)N1CCC2(CCCN(C(c3ccccc3)c3ccccc3)C2)CC1 | inactive | inactive |
| CC(=O)NC(c1cc(Cl)c2cccnc2c1O)C(C)C (configuration not stated) | inactive | inactive |
| Cc1ccc(NC(=O)c2cnn3c(-c4ccccc4)cc(C)nc23)cc1 | inactive | inactive |
| O=S(=O)(c1ccc(F)cc1)N1CCN(S(=O)(=O)c2ccc3c(c2)OCCO3)CC1 | inactive | inactive |
| Cc1cc2c(s1)c1cnn(Cc3c(F)ccc(C)c3Cl)c(=O)c1n2C | inactive | inactive |
| Cc1ccc(-c2ccc(CNc3nc(-c4ccccc4C(C)C)ncc3F)cc2)cn1 | inactive | inactive |

| Structure (SMILES) | Potency [1] | Potency [2] |
| --- | --- | --- |
| COc1ccccc1C(=O)Nc1nc(-c2ccccc2)cs1 | inactive | inactive |
| Cc1nc2cc(C(=O)NCc3ccccn3)nn2c(C)c1Cc1cccc(Cl)c1 | inactive | inactive |
| O=C(Nc1ccc(Cl)c(C(F)(F)F)c1)Nc1nnc(-c2ccncc2)s1 | inactive | inactive |
| CCN(CC)CCCCn1c(-c2ccccc2)nc2c(Nc3ccccc3)nc(C)nc21 | inactive | inactive |
| Cc1ccc(NS(=O)(=O)c2ccc3c(c2)oc(=O)n3C)cc1C | inactive | inactive |
| O=S(=O)(NC1CCC(CNS(=O)(=O)c2c(F)cccc2F)CC1)c1ccc2c(c1)OCCO2 (configuration not stated) | inactive | inactive |
| CC(=O)Nc1cc2c(s1)CNCC2 | inactive | inactive |
| Cc1cc(NC(=O)c2csc(NC(=O)Cc3ccc(Cl)c(Cl)c3)n2)no1 | inactive | inactive |
| C[C@H]1CC[C@@]2(OC1)O[C@H]1CC3[C@@H]4CC[C@@H]5C[C@@H](O[C@@H]6O[C@H](CO)[C@@H](O[C@@H]7O[C@@H](C)[C@H](O)[C@@H](O)[C@H]7O)[C@H](O)[C@H]6O[C@@H]6O[C@H](CO)[C@@H](O)[C@H](O)[C@H]6O)CC[C@]5(C)C4CC[C@]3(C)[C@H]1[C@@H]2C (some centres not stated) | inactive | inactive |
| Cc1ccc(OCCn2c3c(c4ccccc42)CCN(C(=O)C2CCCCC2)C3)cc1 | inactive | inactive |
| Nc1ccc(S(=O)(=O)N2CCCN(S(=O)(=O)c3ccc4c(c3)OCCO4)CC2)cc1 | inactive | inactive |
| CC1(C)CC[C@]2(C(=O)O)CC[C@]3(C)C(=CCC4[C@@]5(C)C[C@@H](O)[C@H](O)C(C)(C)C5CC[C@]43C)C2C1 (some centres not stated) | inactive | inactive |
| CC(=O)Nc1cccc([S+](=O)([O-])N2CCCN([S+](=O)([O-])c3cccc(NC(C)=O)c3)CC2)c1 | inactive | inactive |
| O=C(Nc1nc(-c2ccccc2)cs1)c1ccncc1NS(=O)(=O)c1cccc2cccnc12 | inactive | inactive |
| CC(C)(C)n1nc(Cc2cccc([N+](=O)[O-])c2)c2c(N)ncnc21 | inactive | inactive |
| CSc1ccc(CNc2ncnc3ccc(-c4c(C)noc4C)cc23)cc1 | inactive | inactive |
| COC(=O)c1ccccc1S(=O)(=O)Nc1ccc(OC)cc1 | inactive | inactive |
| Cc1ccc(OCCn2c(CCNC(=O)c3ccccc3Br)nc3ccccc32)cc1 | inactive | inactive |
